The values below come from PubChem BioAssay (Tox21).

Assay [1] in a line: Nuclear factor erythroid 2-related factor 2/antioxidant responsive element (Nrf2/ARE) small molecule agonists: qHTS cell viability counter screen in human keratinocytes (AID 1919968; active = well fitted curve in the direction sought with a large enough effect in the repeat runs; an effect the other way counts as inactive or inconclusive; also: nearly all actives have a fitted effect of over 55% in size). The method, boiled down:
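Cytotoxicity was multiplexed with the Nrf2/ARE luciferase assay in the same wells. Stably transfected HaCaT keratinocytes were treated with test compounds for 23 h at 37 C. Cell viability was then measured by CellTiter-Fluor fluorescence.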

The target of assay [2] is Gonadotropin-releasing hormone receptor (Homo sapiens) (UniProt P30968). Put plainly: Human gonadotropin-releasing hormone receptor (GnRHR) small molecule agonists, calcium flux assay in GnRHR-HEK293 cells (AID 1920063). Also: nearly all actives have a fitted effect of over 35% in size. An outline of the steps:
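Agonist activity was measured as intracellular calcium flux in HEK293 cells engineered to stably express human GnRHR. After dye loading for 1 hour at 37 C, compounds in DMSO were added and fluorescence was followed for 3 minutes.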
In general terms: A change in cytosolic calcium serves as a functional read-out for many receptors and channels.

Assay [3] deals with KiSS-1 receptor (Homo sapiens) (UniProt Q969F8). The assay is described as follows: Human kisspeptin (KISS1R) small molecule agonists, calcium flux assay in KISS1R-HEK293 cells (AID 1920064; active = well fitted curve in the direction sought with a large enough effect in the repeat runs; an effect the other way counts as inactive or inconclusive). An outline of the steps:
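Agonist activity is monitored as intracellular calcium rise in engineered HEK293 cells carrying human KISS1R. Cells are dye-loaded for 1 h at 37 C before compound addition, and fluorescence is recorded for 3 min.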

A short description of assay [4]: G protein-coupled receptor (GPCR) small molecule agonists, calcium flux assay: HEK293 wild type cell line counter screen (AID 1920065). The method, boiled down:
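Seed cells, incubate 18 h (37 C, 5% CO2); add calcium dye, 1 h at 37 C; pin-transfer compounds, ATP control or DMSO; read fluorescence 480/540 nm each second for 3 min.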

The nature of assay [5]: p53 small molecule agonists, cell-based qHTS assay with human liver microsomes (AID 1963577).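 Also: p53 response element beta-lactamase reporter cells with liver microsomes plus NADPH.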 An outline of the steps:
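HLM-supplemented p53RE-bla reporter assay: 16 h compound exposure at 37 C, microsomes and NADPH each 0.5 mg/mL final, read by fluorescence intensity.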

Assay [6] in a line: p53 small molecule agonists, cell-based qHTS assay with rat liver microsomes (AID 1963578). An outline of the steps:
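Quantitative HTS of the Tox21 10K library: p53RE-bla cells, rat liver microsomes plus NADPH at 0.5 mg/mL final each, 16 h at 37 C, beta-lactamase fluorescence detection.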
(In general: Quantitative high-throughput screening tests each substance at several concentrations.)

A short description of assay [7]: p53 small molecule agonists, cell-based qHTS assay with human liver microsomes: qHTS cell viability counter screen (AID 1963579). Also: nearly all actives have a fitted effect of over 45% in size. An outline of the steps:
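Viability of p53RE-bla cells is measured as CellTiter-Glo luminescence following a 16 h, 37 C incubation with compound, liver microsomes from human donors and NADPH.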

Assay [8] is described as follows: p53 small molecule agonists, cell-based qHTS assay with rat liver microsomes: qHTS cell viability counter screen (AID 1963580). Also: nearly all actives have a fitted effect of over 45% in size. An outline of the steps: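 Cytotoxicity counter screen: intracellular ATP read by CellTiter-Glo luminescence in the p53 reporter wells. HCT-116 p53RE-bla cells were treated for 16 h at 37 C alongside rat liver microsomes and NADPH, each 0.5 mg/mL final.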

Assay [9] is described as follows: p53 small molecule agonists, cell-based qHTS assay: qHTS cell viability counter screen (AID 1963581). Also: nearly all actives have a fitted effect of over 45% in size. An outline of the steps: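 Viability was counter-screened in parallel with the p53 agonist reporter by measuring intracellular ATP luminescence in the same HCT-116 p53RE-bla wells after 16 h compound treatment at 37 C.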
The nature of assay [10]: p53 small molecule agonists, cell-based qHTS assay (AID 1963582; active = well fitted activation curve with a large enough effect in the signal ratio in the repeat runs, not every such curve was filed as active; the % refers to the signal ratio). An outline of the steps:
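Cells carrying a p53-responsive bla reporter are treated with test compounds for 16 h at 37 C; beta-lactamase activity is then detected with LiveBLAzer B/G FRET substrate after 2 h at room temperature.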

In assay [11] the target is 5-hydroxytryptamine receptor 2A (Homo sapiens) (UniProt P28223). Put plainly: 5-hydroxytryptamine receptor 2A (HTR2A) small molecule antagonists, cell-based qHTS assay (AID 1963586). Also: nearly all actives have a fitted effect of over 45% in size. The method, boiled down:
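CHO cells stably expressing human HTR2A were plated for 18 h at 37 C, then loaded with calcium dye for 1 h. Compounds were preincubated 5 min at room temperature before DOI (4 nM solution) was added. Kinetic fluorescence was read for 3 min.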

Assay [12] has the same target. The assay is described as follows: 5-hydroxytryptamine receptor 2A (HTR2A) small molecule agonists, cell-based qHTS assay (AID 1963587). Also: nearly all actives have a fitted effect of over 30% in size. Also: potency is read from the fitted curve at half-maximal effect. The method, boiled down:
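Kinetic calcium-flux fluorescence (2 min, 1 sec intervals) after compound addition in agonist mode. HTR2A-CHO cells were cultured 18 h, then dye-loaded 1 h at 37 C.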

For assay [13], the target named is Muscarinic acetylcholine receptor M1 (Homo sapiens) (UniProt P11229). The assay is described as follows: Cholinergic receptor muscarinic 1 (CHRM1) small molecule agonists, cell-based qHTS assay (AID 1963589). Also: nearly all actives have a fitted effect of over 35% in size. The method, boiled down: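 Cells were plated and incubated 18 h at 37 C/5% CO2, loaded with calcium dye for 1 h at 37 C, then treated with compounds in DMSO. Fluorescence was recorded kinetically at 1 sec intervals.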

Assay [14] in a line: cAMP Responsive Elements (CRE) small molecule antagonists, cell-based qHTS assay (AID 1963591; active = well fitted inhibition curve with a large enough effect in the signal ratio in the repeat runs, not every such curve was filed as active; the % refers to the signal ratio). The method, boiled down:
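Cells (CRE-bla HEK 293T, DMEM with 10% dialyzed FBS and 25 mM HEPES) are seeded and incubated 18 h. Compounds are added with NKH477 agonist at 0.25 uM final for 3 h, then FRET substrate for 2 h.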

The target in assay [15] is D(2) dopamine receptor (Homo sapiens) (UniProt P14416). The assay is described as follows: Dopamine D2 receptor (DRD2) small molecule agonists, cell-based qHTS assay (AID 1963594). Also: nearly all actives have a fitted effect of over 35% in size. An outline of the steps: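 cAMP accumulation in DRD2-HEK293 cells measured by HTRF after 1 h detection; compounds added 10 min before NKH477 (200nM […]) forskolin-analogue stimulation, 30 min at room temperature, with Ro20-1724 present at 0.1 mM final.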

The target is the same in assay [16]. The assay is described as follows: Dopamine D2 receptor (DRD2) small molecule antagonists, cell-based qHTS assay (AID 1963595; active = well fitted inhibition curve with a large enough effect in the signal ratio in the repeat runs, with a control signal flat; the % refers to the signal ratio). An outline of the steps: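 Stable D2 receptor HEK293 line, 24 h after seeding. Compound preincubated 10 min, then quinpirole (12 nM) with forskolin analogue NKH477 (200 nM), 30 min, room temperature. Detection by time-resolved FRET of cAMP.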

Assay [17] concerns the target Muscarinic acetylcholine receptor M1 (Homo sapiens) (UniProt P11229). The assay is described as follows: Cholinergic receptor muscarinic 1 (CHRM1) small molecule antagonists, cell-based qHTS assay (AID 1963588). Also: nearly all actives have a fitted effect of over 40% in size. An outline of the steps: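 Compounds were tested at 15 concentrations in three independent runs. Dye-loaded CHRM1-CHO cells were exposed 5 min at room temperature before stimulation by acetylcholine added at 50nM. Intracellular calcium was read kinetically on FDSS for 3 min.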

Assay [18] concerns the target Beta-2 adrenergic receptor (Homo sapiens) (UniProt P07550). Put plainly: Adrenergic beta2 receptor (ADRB2) small molecule agonists, cell-based qHTS assay (AID 1963593).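 Also: CHO cells stably overexpressing human ADRB2.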 An outline of the steps: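 CHO cells stably over-expressing ADRB2 were plated overnight at 37C, then dosed with compounds plus a stimulation mix containing 100uM IBMX and 25uM Ro-20-1724 for 0.5hr at room temperature. cAMP was measured by HTRF competition, 1hr.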

Assay [19] in a line: cAMP Responsive Elements (CRE) small molecule agonists, cell-based qHTS assay (AID 1963590). An outline of the steps:
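Cells carrying a CRE-driven beta-lactamase reporter (HEK 293T) are seeded, incubated overnight (18 h), and treated with test compounds for 3 h at 37 C; reporter activity is then detected with a FRET substrate after 2 h at room temperature.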

For assay [20], the target named is Beta-2 adrenergic receptor (Homo sapiens) (UniProt P07550). The assay is described as follows: Adrenergic beta2 receptor (ADRB2) small molecule antagonists, cell-based qHTS assay (AID 1963592). Also: series mostly up to about 92 µM; nearly all actives have a fitted effect of over 50% in size. The method, boiled down:
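Assay format: CHO-ADRB2 cells, 18-20hr seeding at 37C/5% CO2, then compound plus 1nM isoproterenol agonist mix for 0.5hr RT. Homogeneous time-resolved fluorescence cAMP detection after 1hr, expressed as 665/615 nm ratio.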

Unmarked numbers belong to inactive results. Results filed as inconclusive are left out. The source made the active and inactive calls. Unless noted, calls follow the shape of the full dose curve.

Chain of Gonadotropin-releasing hormone receptor (Homo sapiens) (P30968 whole entry, looked up): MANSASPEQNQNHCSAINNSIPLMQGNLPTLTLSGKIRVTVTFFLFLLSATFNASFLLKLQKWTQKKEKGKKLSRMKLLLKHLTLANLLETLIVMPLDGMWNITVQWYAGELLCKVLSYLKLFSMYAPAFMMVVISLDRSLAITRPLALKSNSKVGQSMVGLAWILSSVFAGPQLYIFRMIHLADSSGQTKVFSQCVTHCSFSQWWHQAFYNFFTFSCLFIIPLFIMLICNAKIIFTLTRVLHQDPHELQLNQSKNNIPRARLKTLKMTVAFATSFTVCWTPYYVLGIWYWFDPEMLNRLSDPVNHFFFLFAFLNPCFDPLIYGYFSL
Chain of Beta-2 adrenergic receptor (Homo sapiens) (P07550 whole entry, looked up): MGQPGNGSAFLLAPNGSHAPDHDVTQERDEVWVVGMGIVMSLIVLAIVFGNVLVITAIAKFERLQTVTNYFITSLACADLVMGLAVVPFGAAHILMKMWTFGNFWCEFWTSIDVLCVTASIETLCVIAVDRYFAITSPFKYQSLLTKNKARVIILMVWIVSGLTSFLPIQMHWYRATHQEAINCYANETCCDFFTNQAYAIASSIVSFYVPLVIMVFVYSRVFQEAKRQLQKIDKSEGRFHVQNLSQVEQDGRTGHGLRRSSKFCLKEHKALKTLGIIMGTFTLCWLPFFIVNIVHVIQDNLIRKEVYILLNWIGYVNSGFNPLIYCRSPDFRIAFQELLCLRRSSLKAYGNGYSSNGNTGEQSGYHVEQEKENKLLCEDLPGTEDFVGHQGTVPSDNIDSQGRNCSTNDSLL
Chain of KiSS-1 receptor (Homo sapiens) (Q969F8 whole entry, looked up): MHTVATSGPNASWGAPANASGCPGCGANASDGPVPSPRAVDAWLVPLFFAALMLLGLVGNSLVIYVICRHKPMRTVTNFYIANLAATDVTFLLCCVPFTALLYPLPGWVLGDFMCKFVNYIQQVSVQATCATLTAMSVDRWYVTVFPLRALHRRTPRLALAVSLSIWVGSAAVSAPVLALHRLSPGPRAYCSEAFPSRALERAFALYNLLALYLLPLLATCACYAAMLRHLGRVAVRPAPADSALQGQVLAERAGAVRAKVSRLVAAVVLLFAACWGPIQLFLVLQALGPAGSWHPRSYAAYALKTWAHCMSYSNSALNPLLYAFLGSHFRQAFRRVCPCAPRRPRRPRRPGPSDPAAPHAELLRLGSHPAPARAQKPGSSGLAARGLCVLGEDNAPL
Chain of D(2) dopamine receptor (Homo sapiens) (P14416 whole entry, looked up): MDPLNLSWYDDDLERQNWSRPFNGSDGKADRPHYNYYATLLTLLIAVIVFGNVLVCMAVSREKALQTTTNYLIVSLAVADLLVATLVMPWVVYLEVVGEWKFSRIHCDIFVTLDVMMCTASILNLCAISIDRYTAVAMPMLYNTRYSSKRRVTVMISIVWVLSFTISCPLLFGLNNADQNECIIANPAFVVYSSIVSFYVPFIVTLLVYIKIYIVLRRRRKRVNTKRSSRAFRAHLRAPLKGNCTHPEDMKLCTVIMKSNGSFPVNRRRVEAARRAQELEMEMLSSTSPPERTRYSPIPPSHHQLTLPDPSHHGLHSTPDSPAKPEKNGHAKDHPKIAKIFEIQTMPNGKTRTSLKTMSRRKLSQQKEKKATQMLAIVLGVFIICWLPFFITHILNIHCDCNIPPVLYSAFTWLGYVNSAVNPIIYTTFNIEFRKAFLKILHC
Chain of Muscarinic acetylcholine receptor M1 (Homo sapiens) (P11229 whole entry, looked up): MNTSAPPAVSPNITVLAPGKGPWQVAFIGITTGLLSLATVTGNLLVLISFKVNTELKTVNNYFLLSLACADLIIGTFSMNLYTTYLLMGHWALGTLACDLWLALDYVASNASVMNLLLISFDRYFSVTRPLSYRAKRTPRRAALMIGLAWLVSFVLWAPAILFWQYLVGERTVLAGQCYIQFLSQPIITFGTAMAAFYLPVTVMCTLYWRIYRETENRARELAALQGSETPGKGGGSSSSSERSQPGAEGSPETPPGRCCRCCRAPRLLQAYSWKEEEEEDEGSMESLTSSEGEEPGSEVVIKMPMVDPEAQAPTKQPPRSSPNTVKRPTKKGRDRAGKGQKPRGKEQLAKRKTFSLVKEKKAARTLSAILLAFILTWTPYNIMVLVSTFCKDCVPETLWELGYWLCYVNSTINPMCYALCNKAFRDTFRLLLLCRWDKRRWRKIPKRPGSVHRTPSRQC
Chain of 5-hydroxytryptamine receptor 2A (Homo sapiens) (P28223 whole entry, looked up): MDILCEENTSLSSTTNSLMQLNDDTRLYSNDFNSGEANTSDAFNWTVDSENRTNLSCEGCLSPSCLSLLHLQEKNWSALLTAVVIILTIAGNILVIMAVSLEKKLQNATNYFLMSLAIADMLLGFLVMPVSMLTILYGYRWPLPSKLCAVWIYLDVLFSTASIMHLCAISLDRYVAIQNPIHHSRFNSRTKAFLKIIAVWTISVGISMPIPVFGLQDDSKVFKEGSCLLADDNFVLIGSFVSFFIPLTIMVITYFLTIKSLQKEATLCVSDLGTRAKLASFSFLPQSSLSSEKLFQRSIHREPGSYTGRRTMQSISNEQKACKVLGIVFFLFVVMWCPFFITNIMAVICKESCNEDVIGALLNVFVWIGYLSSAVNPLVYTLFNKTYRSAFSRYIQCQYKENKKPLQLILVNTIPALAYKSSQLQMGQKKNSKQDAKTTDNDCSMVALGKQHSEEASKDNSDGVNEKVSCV

Turning to `CCO/C=C1\N=C(c2ccccc2)OC1=O`, the Potency entry in assay [1], in assay [2], in assay [3], in assay [4], in assay [5] and in assay [6] was “inactive” each time. Moreover, the Potency entry in [7], in [8], in assay [9], in assay [10], in [11] and in assay [12] was “inactive” in each case. The Potency result in assay [13], in [14], in [15] and in assay [16] was “inactive” each time.
In the case of `CCCCC(CC)COCCCN` (stereo not given), the Potency entry in assay [1], in assay [2], in [3], in [4], in assay [5] and in assay [6] was “inactive” each time. The Potency result in [7], in assay [8], in assay [9], in assay [10], in [11] and in [17] was “inactive” throughout. In addition, the Potency result in assay [13], in assay [14], in [18], in assay [15] and in assay [16] was “inactive” throughout. In addition, in assay [12], the Potency is 17.2 µM (active).
For `CCCOC(=O)c1c(Cl)c(Cl)c(Cl)c(Cl)c1C(=O)OCCC`, the Potency entry in assay [1], in [2], in assay [3], in assay [4], in [5] and in [6] was “inactive” throughout. Besides, the Potency result in [7], in assay [8], in assay [9], in assay [11], in assay [12] and in assay [17] was “inactive” throughout. For the same molecule, the Potency result in assay [13], in assay [19], in [14], in assay [20], in assay [15] and in assay [16] was “inactive” throughout.
In the case of `CCN(Cc1ccncc1)C(=O)C(CO)c1ccccc1` (stereo not given), the Potency result in [1], in assay [2], in assay [3], in assay [4], in [5] and in assay [6] was “inactive” throughout. In addition, the Potency result in assay [7], in assay [8], in assay [9], in assay [10], in [19] and in assay [14] was “inactive” in each case. Further, the Potency entry in assay [20], in assay [18] and in [15] was “inactive” throughout.
For the molecule `CC(C)=CCCC(C)CCOC=O` (stereo not given), the Potency result in assay [1], in assay [2], in assay [3], in assay [4], in [5] and in assay [6] was “inactive” each time. Moreover, the Potency entry in [7], in assay [8], in assay [9], in assay [10], in assay [11] and in assay [17] was “inactive” each time. The Potency entry in [13], in assay [19], in [14], in assay [20], in assay [18] and in assay [16] was “inactive” each time.
As for `CC(C)(c1ccccc1)c1ccccc1`, the Potency entry in assay [1], in [2], in assay [3], in assay [4], in [5] and in [6] was “inactive” each time. In addition, the Potency result in assay [7], in [8], in assay [9], in [10], in assay [11] and in assay [12] was “inactive” each time. In addition, the Potency entry in assay [13], in assay [19], in [14], in assay [20], in assay [18] and in assay [15] was “inactive” in each case.
As to `CCCC(C)C(=O)O` (stereo not given), the Potency entry in assay [1], in assay [2], in [3], in assay [4], in assay [5] and in assay [6] was “inactive” throughout. Besides, the Potency result in assay [7], in [8], in [9], in [10], in [11] and in assay [17] was “inactive” throughout. Also, the Potency result in [13], in assay [14], in [20], in [15] and in [16] was “inactive” in each case.
